Bioassay records: PubChem, National Center for Advancing Translational Sciences (NCATS)
A selection: hits, their analogues and other compounds. The true share with any hit is near 2.8%.
Pol iota inh = DNA polymerase iota (human) inhibition | AID 588590 | Pol iota fluorescent replication assay, 10 min | Potency, µM (titrated, usually from 115 µM), for inactives: at the top dose activity, negative = inhibition, most hits filed as inhibitors | Q9UNA4 | 390,000 tested, 1% active; note: potency is the fitted concentration of half-maximal effect
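Fluorescent replication assay read twice, at 0 min and 10 min after adding 50 nM (final) substrate. Enzyme (10 nM) and compounds were first incubated 15 min at room temperature; enzyme-free buffer wells were negative controls.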
POLK inh = inhibitors of human DNA polymerase kappa. Q9UBT6. purified Pol kappa, fluorescent DNA synthesis assay, 10 min. Potency, µM (highest dose often 107 µM), without a hit: at the top dose activity, negative = inhibition, actives largely listed as inhibitors. 400,000 tested, 0.53% active. AID 588579; note: potency is the fitted concentration of half-maximal effect; % is set by controls: 0 for no effect and ±100 for the full control effect
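Here, compound and 10 nM enzyme are combined for 15 min at room temperature; adding 50 nM substrate (final) starts DNA synthesis, tracked by fluorescence at 0 and 10 min against buffer-only wells.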
PI5P4K alpha inh = blocks human PI5P4K alpha kinase activity. P48426. PI5P4Kalpha enzyme, ADP-Glo luminescence, 60 min; hits give low values. max response, %. 330,000 tested, 1.2% active; active = max response of -50% or lower; inconclusive = between -30% and -50%; inactive = -30% or higher; note: value at the top dose of about 77 µM; % is set by controls: 0 for no effect and ±100 for the full control effect
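Reactions run in 0.038 M HEPES pH 7.4, 0.28 mM EGTA, 0.1% CHAPS and 5% DMSO, with PI5P4Kalpha, substrate, compound and 5 microM ATP final, one hour at room temperature. Readout is ADP-Glo luminescence.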
POLH inh = DNA polymerase eta (human) inhibition; Potency, µM (top dose mostly 114 µM), inactives show at the highest dose activity change, negative = inhibition, hits mostly inhibitors; 390,000 tested, 1.2% active; Q9Y253; AID 588591; recombinant Pol eta, fluorescent DNA replication assay; note: potency is the fitted concentration of half-maximal effect; % is set by controls: 0 for no effect and ±100 for the full control effect
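Pol eta at 10 nM preincubated with compounds 15 min at room temperature; reaction started with fluorescent substrate (50 nM final) and read kinetically at 0 and 10 min.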
WRN helicase inh = WRN helicase (human) inhibition | Q14191 | WRN helicase unwinding, fluorescent forked duplex, kinetic | Potency, µM (titrated, usually from 114 µM), for inactives: at the highest dose activity change, negative = inhibition, actives largely listed as inhibitors | 360,000 tested, 0.46% active; note: potency is the fitted concentration of half-maximal effect; % is set by controls: 0 for no effect and ±100 for the full control effect; nearly all actives have a fitted effect of over 55% in size
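WRN at 20 nM final was preincubated with compound for 15 min at room temperature; reaction started with 100 nM forked duplex oligonucleotide carrying fluorophore and quencher plus 2 mM ATP (final). Unwinding followed kinetically by red fluorescence (ex 525/em 598 nm).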
POLB inh = blocks human DNA polymerase beta activity | P06746 | Pol beta primer extension/strand displacement, fluorescence kinetic | Potency, µM (highest dose often 114 µM), for the others: at the highest dose activity change, negative = inhibition, hits mostly inhibitors | 340,000 tested, 1.3% active; note: potency is the fitted concentration of half-maximal effect; % is set by controls: 0 for no effect and ±100 for the full control effect
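Homogeneous kinetic assay of primer extension and strand displacement by 10 nM Pol beta, preincubated 15 min at room temperature with compound before 50 nM substrate (final) was added. Read at 0 and 10 min; four-parameter Hill fit.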
ADP-Glo counter = interferes with ADP-Glo detection without enzyme present; shares compounds with PI5P4K alpha inh; ADP-Glo detection counter-screen, luciferase luminescence, no enzyme; Potency, µM (doses to about 76.9 µM), inactives show top-dose activity change, negative = inhibition, actives largely listed as inhibitors; 1,100 tested, under 10 active
* = called active by the depositor; ? = inconclusive; . = not tested or not shown; [ ] = dose if it differs, or a comment. Unless noted, calls come from the whole dose curve; as a rule, active = well fitted curve in the direction sought with a large enough effect; inconclusive = small, poorly fitted or top-dose-only effect, or another doubt; inactive = no such curve, though single readings can be large; an effect the other way counts as inactive or inconclusive.

SMILES | Pol iota inh | POLK inh | PI5P4K alpha inh | POLH inh | WRN helicase inh | POLB inh | ADP-Glo counter
Cc1ccc(CC(=O)Nc2ccc(F)c([N+](=O)[O-])c2)cc1C | 12.0% | -4.0% | 1.8 | -23.6% | -5.1% | -19.9% | .
Fc1cccc(Cc2c(-c3ccco3)nc3ccc(Cl)cn23)c1 | . | . | -50.7* | . | -24.2% | . | -3.7%
CCCCCNC(=O)C(c1cc2ccccc2o1)n1c(=O)c(-c2ccco2)nc2ccccc21 (stereo not given) | . | . | -108.3* | . | ? | . | -6.8%
Cc1oc2ccc(OCc3c(F)cccc3Cl)cc2c1C(=O)O | 0.1% | 11.6% | -54.6* | -1.0% | -4.9% | 12.5% | -1.7%
O=C(CCS(=O)(=O)c1ccc2c(c1)NC(=O)CS2)NCCc1ccc(Cl)cc1 | 16.7% | -3.7% | -59.8* | -23.3% | -3.2% | 6.7% | -0.1%
CCc1ccc(NC(=O)CSc2nc3c(sc4ccccc43)c(=O)n2CCCOC)cc1 | -13.4% | -2.5%[60.1 µM] | . | 4.0% | . | 30.6% | .
O=c1[nH]c(/C=C\c2cccc(Cl)c2)nc(O)c1[N+](=O)[O-] | ? | -4.6% | ? | ? | -15.3% | 0.6% | .
Nc1nc(N)c2c(ccc3c2ccn3Cc2cccc([N+](=O)[O-])c2)n1 | . | . | -61.5* | . | -15.0%[57.1 µM] | . | 0.6%
Cc1onc(-c2c(Cl)cccc2Cl)c1C(=O)N[C@H]1C(=O)N2[C@H]1SC(C)(C)[C@H]2C(=O)O | . | -7.6%[12 µM] | . | . | . | . | .
COc1ccc(NC(=O)CSc2nc(-c3ccco3)nc3cc(=O)[nH]n23)cc1Cl | 79.4µM* | -37.2% | -56.0* | ? | -7.7%[11.6 µM] | -33.9% | -3.3%
Cc1ccccc1NC(=O)c1ccc2nc(Cc3ccccc3)oc2c1 | 43.7% | -10.1%[60.1 µM] | . | -18.8% | . | ? | .
CCOc1cc(C(c2c(O)nc(SC)[nH]c2=O)c2c(O)nc(SC)[nH]c2=O)ccc1O | ? | -2.7% | ? | -13.0% | ? | . | .
CN(CC(=O)NCCc1ccc(Cl)cc1)S(=O)(=O)c1ccc2c(c1)c(=O)n(C)c(=O)n2C | 16.4% | 10.6% | 4.1 | ? | 8.3% | 13.5% | .
O=C(NC1CC1)c1ccc(NC(=O)C2CCC2)cc1 | -22.3% | -9.9% | -51.3* | -0.8% | -0.9% | . | -4.5%
CC(=O)c1ccc(NC(=O)Cn2cc(S(=O)(=O)Cc3ccccc3Cl)c3ccccc32)cc1 | ? | -21.3% | . | -4.4% | . | ? | .
CN(C)c1ccc(C=Nc2cnc3ccccc3c2)cc1 | 4.5% | -14.6% | . | . | . | . | .
CS(=O)(=O)N1Cc2ccccc2CC1C(=O)OCC(=O)NCCc1ccc(S(N)(=O)=O)cc1 (stereo not given) | 28.9% | -2.9% | -4.2 | -15.2% | -22.6% | . | .
Cc1ccc(CNc2ncnc3ccc(-c4ccc(CO)o4)cc23)o1 | . | . | . | . | . | . | 4.6%
CCOc1ccc(C(=O)c2oc3ccccc3c2NC(=O)c2cc(=O)c3ccc(C)cc3o2)cc1 | 16.1% | 13.3% | . | 0.2% | . | 4.2% | .
N#Cc1c(-c2ccccc2)cc(-c2ccc3c(c2)OCO3)[nH]c1=O | 17.1% | 2.1% | -10.2 | -15.0% | -4.5% | . | .
O=C(CN1CCN(c2ccccc2)CC1)NC(=O)NCc1ccco1 | 8.5% | 0.8% | -8.0 | -9.0% | 8.0% | 6.5% | .
Cc1ccc(C(=O)NCCn2cc(SCC(=O)Nc3cc(C)on3)c3ccccc32)cc1 | -14.8% | 9.5% | 1.6 | -17.6% | -0.6% | 1.7% | .
Cc1ccc(S(=O)(=O)NC(=O)c2ccc(F)cc2)c(C)c1 | 2.5% | -3.4% | 0.6 | -3.1% | 6.0% | 8.8% | .
Cc1ccccc1CNC(=O)c1ccc2nc([C@@H]3O[C@H](CO)[C@H](O)[C@H](O)[C@H]3O)[nH]c2c1 | . | . | -87.8* | . | 5.5% | . | 2.9%
CCOC(=O)c1ccccc1NC(=O)N1CCCn2nc(C)cc21 | 41.4% | -6.7% | . | -10.0% | . | 2.9% | .
SMILES | Pol iota inh | POLK inh | PI5P4K alpha inh | POLH inh | WRN helicase inh | POLB inh | ADP-Glo counter
Cc1ccc(/C=C/c2onc(C)c2S(=O)(=O)N2CCC(C(=O)NCc3ccc(OC(C)C)cc3)CC2)cc1 | 4.9% | -6.0%[60.1 µM] | . | -18.0% | . | 2.9% | .
CCCN(C(=O)/C=C/c1nc2ccccc2s1)C1CCS(=O)(=O)C1 (stereo not given) | -14.8% | -7.3% | ? | -5.2% | -12.2% | . | .
Cc1ccc(N(C(=O)CNC(=O)c2ccco2)C(C(=O)NC2CCCC2)c2cccnc2)c(C)c1 (stereo not given) | 18.7% | -3.7% | -58.5* | -16.7% | 7.2% | 31.9% | -0.7%
COc1cccc(CNS(=O)(=O)c2ccccc2Br)c1OC | 7.7% | -5.1% | -59.9* | -18.6% | 2.9% | . | 1.1%
CCCNC(=O)CSc1nnc(-c2ccco2)n1C | 1.8% | -10.6% | -51.3* | 3.2% | -2.0% | 32.3% | -3.2%
COC(=O)c1ccccc1NC(=O)CN1CCC(n2nnc3cc(C(F)(F)F)ccc32)CC1 | -15.0% | -4.2% | ? | -15.8% | -27.7% | -0.2% | 4.2%
O=C(COC(=O)Cc1ccsc1)Nc1cccc(F)c1 | -2.6% | -8.7% | -55.8* | -7.0% | -0.8% | . | -2.2%
CCCCCCCCCCCCCCCC(C)C1=NCCN1 (stereo not given) | 1.5% | -1.6% | . | . | . | . | .
Clc1ccc2nc(CSc3nc4ccccc4o3)cn2c1 | -3.9% | -14.5% | -82.8* | 3.6% | -2.6% | -4.3% | -7.4%
Nc1ccccc1C(=O)NCc1ccco1 | 55.7% | -8.8% | -3.7 | -7.8% | 8.2% | -0.2% | .
COc1ccc(N2CCN(C(=O)c3[nH]c(C(F)(F)F)nc3-c3ccccc3)CC2)cc1 | . | . | -3.7 | . | -0.5% | . | 1.6%
O=S(=O)(NCCC1=CCCCC1)c1cccc(S(=O)(=O)N2CCOCC2)c1 | -11.3% | -17.9% | -62.5* | -9.6% | -27.5% | 2.1% | -1.6%
Clc1ccc2nc(-c3ccco3)c(Cc3ccsc3)n2c1 | . | . | -66.2* | . | -19.4% | . | -2.0%
Cc1c(C(=O)N2CCN(C(=O)c3ccccc3)CC2)oc2ccc(F)cc12 | -4.2% | -23.2% | -53.5* | ? | -17.9% | . | 2.6%
CCn1c(SCC(=O)NC(=O)NCc2ccco2)nc2sc(C)c(C)c2c1=O | 28.2µM* | ? | -51.0* | ? | ? | 20µM* | 0.7%
